Assay results: PubChem BioAssay (Tox21)
Results filed as inconclusive are left out. Calls of active or inactive are those of the source. Unless noted, the call rests on the fitted dose curve.

Assays:
[1] = Nuclear factor erythroid 2-related factor 2/antioxidant responsive element (Nrf2/ARE) small molecule agonists: qHTS cell viability counter screen in human keratinocytes (AID 1919968; active means well fitted curve in the direction sought with a large enough effect in the repeat runs; an effect the other way counts as inactive or inconclusive; further: nearly all actives have a fitted effect of over 55% in size; further: potency means the concentration at half of the fitted maximal effect)
In short: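 Measured as CellTiter-Fluor fluorescence, this readout tracks cytotoxicity in the same wells as the ARE-luciferase screen. HaCaT reporter cells (1,500/well) received compounds after a 5 h pre-incubation and were exposed for 23 h.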

[2] = Nuclear factor erythroid 2-related factor 2/antioxidant responsive element (Nrf2/ARE) small molecule agonists: luciferase reporter gene qHTS assay in human keratinocytes (AID 1919969); further: nearly all actives have a fitted effect of over 35% in size
[3] = molecular target: Gonadotropin-releasing hormone receptor (Homo sapiens) (UniProt P30968); test: Human gonadotropin-releasing hormone receptor (GnRHR) small molecule agonists, calcium flux assay in GnRHR-HEK293 cells (AID 1920063); further: nearly all actives have a fitted effect of over 35% in size
Chain of Gonadotropin-releasing hormone receptor (Homo sapiens) (P30968 whole entry, looked up): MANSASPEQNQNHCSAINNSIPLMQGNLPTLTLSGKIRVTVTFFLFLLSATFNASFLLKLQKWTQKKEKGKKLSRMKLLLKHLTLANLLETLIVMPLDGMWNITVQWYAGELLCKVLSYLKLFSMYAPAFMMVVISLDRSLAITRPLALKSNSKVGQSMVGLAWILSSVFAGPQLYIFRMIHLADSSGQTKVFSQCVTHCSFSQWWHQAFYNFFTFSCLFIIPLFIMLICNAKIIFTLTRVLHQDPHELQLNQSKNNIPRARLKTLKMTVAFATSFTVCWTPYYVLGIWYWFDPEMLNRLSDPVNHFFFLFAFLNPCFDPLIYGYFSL
In short: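 Fluorescence kinetics (480 nm excitation, 540 nm emission; 3 min, 1 s steps) report calcium mobilisation in human GnRHR-HEK293 cells in agonist mode. Dye incubation: 1 h, 37 C.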

[4] = molecular target: KiSS-1 receptor (Homo sapiens) (UniProt Q969F8); test: Human kisspeptin (KISS1R) small molecule agonists, calcium flux assay in KISS1R-HEK293 cells (AID 1920064; active means well fitted curve in the direction sought with a large enough effect in the repeat runs; an effect the other way counts as inactive or inconclusive)
Chain of KiSS-1 receptor (Homo sapiens) (Q969F8 whole entry, looked up): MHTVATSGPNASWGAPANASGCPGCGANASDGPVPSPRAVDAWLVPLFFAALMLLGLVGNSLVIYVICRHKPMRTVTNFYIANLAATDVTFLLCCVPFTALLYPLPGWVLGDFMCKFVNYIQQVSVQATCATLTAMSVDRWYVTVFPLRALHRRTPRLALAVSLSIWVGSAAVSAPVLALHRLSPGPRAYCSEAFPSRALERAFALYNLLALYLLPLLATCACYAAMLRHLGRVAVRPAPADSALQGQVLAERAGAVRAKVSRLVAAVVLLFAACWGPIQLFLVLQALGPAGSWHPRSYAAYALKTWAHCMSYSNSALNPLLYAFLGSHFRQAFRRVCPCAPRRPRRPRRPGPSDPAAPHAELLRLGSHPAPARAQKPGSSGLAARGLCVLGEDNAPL
In short: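 Measures KISS1R agonism through calcium-sensitive dye fluorescence in stably transfected HEK293 cells, read for 3 min after pin-tool compound delivery; 15-point titrations in triplicate.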

[5] = G protein-coupled receptor (GPCR) small molecule agonists, calcium flux assay: HEK293 wild type cell line counter screen (AID 1920065)
In short: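 Readout: fluorescence at 480 nm excitation/540 nm emission, sampled at 1 s intervals for 3 min. Cells had been cultured 18 h, then dye-loaded 1 h at 37 C before compound or ATP addition.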

[6] = p53 small molecule agonists, cell-based qHTS assay with rat liver microsomes (AID 1963578); further: potency means the concentration at half of the fitted maximal effect
In short: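 Compound in DMSO added to p53RE-bla cells 5 h post-plating; rat microsomes/NADPH 0.5 mg/mL final; 16 h, 37 C; LiveBLAzer 2 h RT.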

[7] = p53 small molecule agonists, cell-based qHTS assay with human liver microsomes: qHTS cell viability counter screen (AID 1963579); further: nearly all actives have a fitted effect of over 45% in size
In short: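 HLM-supplemented (0.5 mg/mL final) and NADPH-supplemented (0.5 mg/mL final) p53RE-bla cultures, 4,000 cells per well, were dosed with compounds in DMSO for 16 h at 37 C; luminescent ATP detection (CellTiter-Glo, 30 min, room temperature) quantified surviving cells.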

[8] = p53 small molecule agonists, cell-based qHTS assay with rat liver microsomes: qHTS cell viability counter screen (AID 1963580); further: nearly all actives have a fitted effect of over 45% in size
In short: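 Viability is assessed in parallel with the p53 reporter read: HCT-116 p53RE-bla cells receive compounds plus rat microsomes and NADPH (0.5 mg/mL final apiece), incubate 16 h at 37 C, and then CellTiter-Glo luminescence is recorded.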

[9] = p53 small molecule agonists, cell-based qHTS assay (AID 1963582; active means well fitted activation curve with a large enough effect in the signal ratio in the repeat runs, not every such curve was filed as active; the % refers to the signal ratio)
In short: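 Compounds are pin-transferred in DMSO onto p53RE-bla cells and incubated 16 h at 37 C. The B/G FRET beta-lactamase substrate is then applied for 2 h at RT and fluorescence recorded.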

[10] = molecular target: 5-hydroxytryptamine receptor 2A (Homo sapiens) (UniProt P28223); test: 5-hydroxytryptamine receptor 2A (HTR2A) small molecule antagonists, cell-based qHTS assay (AID 1963586); further: nearly all actives have a fitted effect of over 45% in size
Chain of 5-hydroxytryptamine receptor 2A (Homo sapiens) (P28223 whole entry, looked up): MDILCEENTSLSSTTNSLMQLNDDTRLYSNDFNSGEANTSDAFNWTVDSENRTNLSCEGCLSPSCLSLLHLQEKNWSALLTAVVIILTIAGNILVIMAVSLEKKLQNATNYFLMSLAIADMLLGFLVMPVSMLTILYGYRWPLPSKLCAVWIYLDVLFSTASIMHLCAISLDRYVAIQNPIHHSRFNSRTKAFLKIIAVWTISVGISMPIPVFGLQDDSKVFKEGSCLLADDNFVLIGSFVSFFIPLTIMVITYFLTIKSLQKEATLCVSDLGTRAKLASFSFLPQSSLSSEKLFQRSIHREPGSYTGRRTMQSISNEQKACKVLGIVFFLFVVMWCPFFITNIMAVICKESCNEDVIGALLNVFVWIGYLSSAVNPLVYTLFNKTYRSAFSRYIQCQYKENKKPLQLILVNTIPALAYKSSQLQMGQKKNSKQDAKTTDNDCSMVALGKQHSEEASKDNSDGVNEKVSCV
In short: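 Antagonist-mode intracellular calcium assay: DOI (4 nM) added after 5 min compound pre-incubation at room temperature to dye-loaded HTR2A-CHO cells. Fluorescence followed for 3 min, sampled every second.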

[11] = molecular target: 5-hydroxytryptamine receptor 2A (Homo sapiens) (UniProt P28223); test: 5-hydroxytryptamine receptor 2A (HTR2A) small molecule agonists, cell-based qHTS assay (AID 1963587); further: nearly all actives have a fitted effect of over 30% in size
In short: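 CHO cells stably expressing human HTR2A, plated 18 h, loaded with calcium dye 1 h at 37 C. Agonist mode: compounds added and intracellular calcium fluorescence recorded kinetically for 2 min at 1 sec intervals.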

[12] = molecular target: Muscarinic acetylcholine receptor M1 (Homo sapiens) (UniProt P11229); test: Cholinergic receptor muscarinic 1 (CHRM1) small molecule antagonists, cell-based qHTS assay (AID 1963588); further: nearly all actives have a fitted effect of over 40% in size
Chain of Muscarinic acetylcholine receptor M1 (Homo sapiens) (P11229 whole entry, looked up): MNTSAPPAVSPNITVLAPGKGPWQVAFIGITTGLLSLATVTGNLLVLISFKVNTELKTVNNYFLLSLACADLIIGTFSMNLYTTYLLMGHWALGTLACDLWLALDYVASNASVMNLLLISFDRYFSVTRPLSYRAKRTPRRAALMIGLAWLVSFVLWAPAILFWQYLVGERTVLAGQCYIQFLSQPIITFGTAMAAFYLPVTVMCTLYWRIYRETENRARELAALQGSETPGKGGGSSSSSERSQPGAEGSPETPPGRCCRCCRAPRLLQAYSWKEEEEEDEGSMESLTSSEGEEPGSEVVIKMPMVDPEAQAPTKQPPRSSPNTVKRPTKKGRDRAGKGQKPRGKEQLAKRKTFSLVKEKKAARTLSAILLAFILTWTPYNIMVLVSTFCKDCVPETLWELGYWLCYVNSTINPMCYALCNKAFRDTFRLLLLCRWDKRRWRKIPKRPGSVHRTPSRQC
In short: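 CHRM1-CHO calcium-flux assay, antagonist mode. Cells were seeded 18 h, dye-loaded 1 h at 37 C and given compound for 5 min at RT, then acetylcholine was added at 50nM. FDSS fluorescence was read 3 min; 15 concentrations, three runs.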

[13] = molecular target: Muscarinic acetylcholine receptor M1 (Homo sapiens) (UniProt P11229); test: Cholinergic receptor muscarinic 1 (CHRM1) small molecule agonists, cell-based qHTS assay (AID 1963589); further: nearly all actives have a fitted effect of over 35% in size; further: potency means the concentration at half of the fitted maximal effect
In short: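 Each compound was tested at 15 concentrations across three independent runs on dye-loaded CHO cells stably expressing human CHRM1, reading intracellular calcium fluorescence kinetically at 1 sec intervals.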

[14] = cAMP Responsive Elements (CRE) small molecule agonists, cell-based qHTS assay (AID 1963590); further: potency means the concentration at half of the fitted maximal effect
In short: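 Cell line: CRE-bla HEK 293T; medium DMEM/10% dialyzed FBS/0.1 mM NEAA/1 mM pyruvate/25 mM HEPES; 3 h compound exposure; beta-lactamase FRET readout after 2 h substrate loading at RT.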

[15] = molecular target: Beta-2 adrenergic receptor (Homo sapiens) (UniProt P07550); test: Adrenergic beta2 receptor (ADRB2) small molecule antagonists, cell-based qHTS assay (AID 1963592); further: series mostly up to about 92 µM; nearly all actives have a fitted effect of over 50% in size
Chain of Beta-2 adrenergic receptor (Homo sapiens) (P07550 whole entry, looked up): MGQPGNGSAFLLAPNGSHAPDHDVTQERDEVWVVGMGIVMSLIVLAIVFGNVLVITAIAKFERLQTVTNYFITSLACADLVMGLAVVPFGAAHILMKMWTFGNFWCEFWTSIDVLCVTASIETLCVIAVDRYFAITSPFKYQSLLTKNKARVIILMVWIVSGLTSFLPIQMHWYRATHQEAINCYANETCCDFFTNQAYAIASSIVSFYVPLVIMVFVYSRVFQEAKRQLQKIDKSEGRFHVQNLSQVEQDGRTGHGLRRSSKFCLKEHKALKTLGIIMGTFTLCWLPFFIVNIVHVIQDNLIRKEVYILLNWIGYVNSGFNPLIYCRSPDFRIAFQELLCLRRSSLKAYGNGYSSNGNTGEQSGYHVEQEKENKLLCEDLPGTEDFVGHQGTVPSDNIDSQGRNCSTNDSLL
In short: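 Cells (CHO, stable ADRB2 overexpression) incubated 18-20hr at 37C; compounds added from DMSO; agonist mix (1nM isoproterenol, 100uM IBMX, 25uM Ro-20-1724) added; 0.5hr RT; d2-cAMP and anti-cAMP-cryptate added; 1hr RT; 665/615 nm read.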

[16] = molecular target: D(2) dopamine receptor (Homo sapiens) (UniProt P14416); test: Dopamine D2 receptor (DRD2) small molecule agonists, cell-based qHTS assay (AID 1963594); further: nearly all actives have a fitted effect of over 35% in size
Chain of D(2) dopamine receptor (Homo sapiens) (P14416 whole entry, looked up): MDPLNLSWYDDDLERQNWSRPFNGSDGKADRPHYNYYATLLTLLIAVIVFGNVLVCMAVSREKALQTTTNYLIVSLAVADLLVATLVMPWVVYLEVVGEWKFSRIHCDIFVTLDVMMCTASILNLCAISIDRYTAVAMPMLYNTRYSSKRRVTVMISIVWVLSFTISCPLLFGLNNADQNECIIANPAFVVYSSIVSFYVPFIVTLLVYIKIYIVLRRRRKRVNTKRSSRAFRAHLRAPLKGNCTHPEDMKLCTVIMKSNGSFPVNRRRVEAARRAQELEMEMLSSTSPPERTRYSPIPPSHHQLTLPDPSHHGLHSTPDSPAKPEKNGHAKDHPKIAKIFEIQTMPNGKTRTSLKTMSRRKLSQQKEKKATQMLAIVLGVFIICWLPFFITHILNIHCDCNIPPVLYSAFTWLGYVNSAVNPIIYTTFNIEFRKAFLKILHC
In short: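 HEK293 cells stably expressing human DRD2, pre-treated with PDE inhibitor Ro20-1724 (0.1 mM final) and compound 10 min at room temperature, then stimulated with NKH477 (200nM […]) for 30 min. cAMP read by HTRF (665/620 nm).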

[17] = p53 small molecule agonists, cell-based qHTS assay: qHTS cell viability counter screen (AID 1963581); further: nearly all actives have a fitted effect of over 45% in size
In short: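 In the same plates used for the p53 bla reporter, HCT-116 cells given compounds for 16 h at 37 C received CellTiter-Glo; luminescence was recorded 30 min later at room temperature.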

[18] = molecular target: Beta-2 adrenergic receptor (Homo sapiens) (UniProt P07550); test: Adrenergic beta2 receptor (ADRB2) small molecule agonists, cell-based qHTS assay (AID 1963593);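 further: CHO cells stably overexpressing human ADRB2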
In short: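 CHO cells stably over-expressing ADRB2 were plated overnight at 37C, then dosed with compounds plus a stimulation mix containing 100uM IBMX and 25uM Ro-20-1724 for 0.5hr at room temperature. cAMP was measured by HTRF competition, 1hr.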

[19] = molecular target: D(2) dopamine receptor (Homo sapiens) (UniProt P14416); test: Dopamine D2 receptor (DRD2) small molecule antagonists, cell-based qHTS assay (AID 1963595; active means well fitted inhibition curve with a large enough effect in the signal ratio in the repeat runs, with a control signal flat; the % refers to the signal ratio)
In short: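 HEK293 cells stably expressing DRD2 were preincubated with 0.1 mM Ro20-1724, then with compound for 10 min at room temperature. Cells were stimulated with 200 nM NKH477 plus 12 nM quinpirole for 30 min, and cAMP was read by HTRF.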

[20] = cAMP Responsive Elements (CRE) small molecule antagonists, cell-based qHTS assay (AID 1963591; active means well fitted inhibition curve with a large enough effect in the signal ratio in the repeat runs, not every such curve was filed as active; the % refers to the signal ratio)
In short: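 Inhibition of NKH477-driven (0.25 uM final) CRE-beta-lactamase signal in HEK293T cells, 3 h compound exposure at 37 °C, detected by FRET substrate fluorescence.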

Measured: Potency

CSC(=O)c1cccc2nnsc12
not listed: [16] | [17] | [18] | [19] | [20]
inactive: all other assays above

CCOC(=O)C1=C(C)NC(C)=C(C(=O)OCC)C1c1ccccc1/C=C/C(=O)OC(C)(C)C
inactive: [2] | [3] | [4] | [5] | [7] | [8] | [15] | [16]
active: [1] 18.8 µM | [6] 19.9 µM

NCc1ccccc1
not listed: [9] | [20]
inactive: all other assays above

CC/C=C\CCOC(C)OCC (stereo unspecified)
not listed: [15] | [17] | [18]
inactive: all other assays above

CC(=O)NC1(c2cccc(F)c2)CCN(CC[C@@]2(c3ccc(Cl)c(Cl)c3)CN(c3ccccc3)C(=O)CO2)CC1
active: [1] 48.7 µM
not listed: [10] | [12] | [14] | [15] | [17] | [18] | [20]
inactive: all other assays above

COc1cc(-c2ccc(=O)[nH]n2)ccc1OC(F)F
active: [13] 0.0038 µM | [14] 13.3 µM
not listed: [10] | [17]
inactive: all other assays above

CC(C)(C)c1cc(/C=C2\SC(=N)NC2=O)cc(C(C)(C)C)c1O
active: [1] 30.6 µM
not listed: [9] | [10] | [14] | [15] | [16] | [17] | [18] | [20]
inactive: all other assays above

O=C=Nc1ccc(Cl)c(Cl)c1
not listed: [8] | [18]
inactive: all other assays above
